Tau fluor cs: counter-screen for tau fibril formation inhibitors; tau K18 P301L Alexa594 fluorescence, heparin fibrillization; Potency, µM (highest dose often 57.7 µM); 0.93% of 280,000 active; AID 1463; also: nearly all actives have a fitted effect of over 55% in size
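Human tau K18 P301L (15 uM unlabeled, 0.24 uM Alexa 594-labeled) in 100 mM sodium acetate pH 7 with 20 uM heparin, 6 hr at 37 C. ThT 30 uM added, 1 hr ambient; Alexa 594 FP and total fluorescence read at 555/632 nm.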
Tau ThT inhib: inhibitors of human tau fibril formation, thioflavin T binding; P10636; recombinant tau K18 P301L (four-repeat tau fragment), heparin-induced fibrillization, ThT fluorescence; Potency, µM (titrated, usually from 57.4 µM), actives largely listed as inhibitors; 2.1% of 270,000 active; AID 1460; also: nearly all actives have a fitted effect of over 55% in size
Target sequence (P10636 561-689 P618L limits assumed): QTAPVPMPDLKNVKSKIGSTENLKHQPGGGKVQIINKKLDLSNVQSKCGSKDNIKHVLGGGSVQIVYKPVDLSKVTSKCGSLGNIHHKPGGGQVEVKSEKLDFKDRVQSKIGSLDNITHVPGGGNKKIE
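Heparin-induced (20 uM) aggregation of recombinant human K18 P301L tau, 15 uM unlabeled with 0.24 uM labeled, pH 7 acetate buffer, 6 hr at 37 C with compound. Fibrils quantified by 30 uM ThT fluorescence after 1 hr ambient incubation.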
FBPA coupling cs: counter-screen for Giardia aldolase inhibitors: coupling enzyme system; coupling enzyme system counterscreen, AmpLite Red fluorescence; activity change, negative = inhibition, % at 58.2 µM, hits read low; 0.67% of 290,000 active; AID 2472; in the data active = activity change below about -30%
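Final compound at 57.5 uM, incubated 10 min at RT with coupling enzyme reagent (glyceraldehyde-3-phosphate), then 20 min with substrate and AmpLite Red detection. Fluorescence read at 525/598 nm; tests interference with the coupling assay, not aldolase inhibition.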
Tau FP inhib: blocks human tau fibril formation measured by polarization. P10636. K18 P301L tau heparin fibrillization, Alexa594 FP, 6 h. Potency, µM (doses to about 57.7 µM), usual class: inhibitors. 0.39% of 280,000 active; also: nearly all actives have a fitted effect of over 55% in size
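Read-out: fluorescence polarization of Alexa 594-labeled tau (0.24 uM), 555 nm excitation, 632 nm emission. Mixtures held 15 uM unlabeled K18 P301L, compound and 20 uM heparin, pH 7 acetate buffer, incubated 6 hr at 37 C.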
Large screens that a line does not name were inactive; ! = not active in a repeat; [ ] = dose if it differs, or a comment. In the library only some 2.7% were active in any assay of this set; here they are far more common. Unless noted, calls follow the shape of the dose curve; as a rule, active = well fitted curve in the direction sought with a large enough effect; inconclusive = small, poorly fitted or top-dose-only effect, or another doubt; inactive = no such curve, though single readings can be large; an effect the other way counts as inactive or inconclusive.

O=C1NC(=S)N/C1=C/c1cccc([N+](=O)[O-])c1O	Tau fluor cs inconclusive, Tau ThT inhib 4.47µM
O=C(O)/C=C\C(=O)Nc1ccc(N2CCN(c3ccc(Cl)c(Cl)c3)CC2)cc1	Tau fluor cs inconclusive, Tau ThT inhib 2.2µM, Tau FP inhib inconclusive
CCOC(=O)c1cnc2ccc(Cl)cc2c1Nc1ccc(OCC)cc1	Tau ThT inhib inconclusive, Tau FP inhib inconclusive (no result: FBPA coupling cs)
CN(CC(=O)NCc1ccccc1)S(=O)(=O)c1ccc2[nH]c3c(c2c1)CCCC3	Tau fluor cs inconclusive, Tau FP inhib inconclusive (no result: FBPA coupling cs)
CCCCC1=CC2=C(c3ccco3)C(=O)C(C)(OC(=O)c3ccc(OC)cc3)C(=O)C2=CN1CC1CC1 (configuration not stated)	Tau fluor cs inconclusive, Tau ThT inhib 16µM!
COc1cc2c(cc1OC)CN(Cc1nc3ccsc3c(=O)[nH]1)CC2	Tau ThT inhib inconclusive, FBPA coupling cs -43
O=C(Nc1ccc(Cl)cc1)c1ccc2c(c1)N(Cc1ccccc1)C(=O)c1ccccc1S2(=O)=O	Tau fluor cs inconclusive, Tau FP inhib inconclusive (no result: FBPA coupling cs)
N#C/C(=C\c1ccc(-c2ccc(C(=O)O)cc2)o1)c1nc2ccccc2[nH]1	Tau fluor cs inconclusive, Tau ThT inhib inconclusive
O=C(CSCc1ccc(Cl)cc1)N/N=C/c1ccccc1	Tau fluor cs inconclusive, FBPA coupling cs -37
CC[n+]1c(/C=C/C=C/N(C(C)=O)c2ccccc2)sc2cc(OC)ccc21	Tau fluor cs 3.98µM[fluorescent], Tau ThT inhib 12.6µM
COc1ccc(CCNC2CC(=O)N(CCc3ccc(OC)c(OC)c3)C2=O)cc1OC (configuration not stated)	none
Oc1ccc(/C=N/N2CCN(C3c4ccccc4-c4ccccc43)CC2)cc1O	Tau fluor cs 13µM[quencher], Tau ThT inhib inconclusive, Tau FP inhib inconclusive
Cc1ccc2nc(-c3ccc(NC(=S)NC(=O)C(C)C)cc3)sc2c1	Tau ThT inhib inconclusive
O=C(Nc1ccccc1)Nc1ccc(S(=O)(=O)N2CCCCC2)cc1	Tau fluor cs 16µM[quencher], Tau FP inhib 32µM
O=C(O)c1cccc(/C=C2/C[C@@H]3[C@@H](/C=C/[C@@H](O)C4CCCCC4)[C@H](O)C[C@@H]3O2)c1	none (no result: Tau fluor cs, Tau ThT inhib, Tau FP inhib)
CN1/C(=C/C(=O)c2nc(S(C)(=O)=O)ncc2Cl)C(C)(C)c2ccccc21	Tau ThT inhib 5µM
C=CCC(Nc1ccccc1)C12C=CC(O1)C(C(=O)OC)=C2C(=O)OC (configuration not stated)	Tau ThT inhib 7.9µM
Cc1cc(C)n(/N=C\c2c(O)ccc3ccccc23)c(=O)c1C(N)=O	FBPA coupling cs -32
CC(NCc1ccc(F)cc1)C(=O)NC1CCCCC1 (configuration not stated)	Tau ThT inhib 31.6µM
CCCCNC(=O)c1sc(=S)n2c1[nH]c(=O)c1ccccc12	Tau fluor cs inconclusive, Tau ThT inhib 16µM, Tau FP inhib inconclusive
O=C1NC(c2cc(Cl)cc([N+](=O)[O-])c2O)Nc2ccccc21 (configuration not stated)	Tau ThT inhib 7.08µM
OCC1OC(Oc2cccc3ccccc23)C(O)C(O)C1O (configuration not stated)	none (no result: Tau fluor cs, Tau ThT inhib, Tau FP inhib)
S=c1[nH]nc(-c2ccco2)n1-c1ccccc1Cl	none
COc1ccccc1-c1cn[nH]c1-c1ccc(OCc2ccccc2F)cc1O	Tau fluor cs 10µM[quencher], Tau FP inhib inconclusive
CNC(=O)Cn1cc(S(=O)(=O)Cc2ccccc2F)c2ccccc21	none (no result: FBPA coupling cs)
C=CCOC(=O)C1=C(C)NC2(O)c3ccccc3C(=O)C12O (configuration not stated)	Tau ThT inhib 12.6µM, Tau FP inhib inconclusive
CCn1c(SCc2ccccc2C)nc(=O)c2c(C(=O)OC)cc(C3CC3)nc21	Tau ThT inhib inconclusive (no result: FBPA coupling cs)
CCN(c1ccccc1)S(=O)(=O)c1ccc(F)c(C(=O)Nc2ccc(C)cc2)c1	none (no result: FBPA coupling cs)
Fc1ccccc1/C=N/Nc1nc2ccccc2o1	none (no result: Tau fluor cs, Tau ThT inhib, Tau FP inhib)
COc1ccc(NC(=O)Cn2c(=O)n(Cc3ccccc3OC)c(=O)c3cccnc32)cc1Cl	Tau FP inhib 25µM (no result: FBPA coupling cs)
COc1ccc(C2=NOC(COc3ccc([N+](=O)[O-])cc3)C2)cc1 (configuration not stated)	Tau ThT inhib inconclusive
COc1ccc2oc(=O)c(C(=O)Nc3cccc(C(C)=O)c3)cc2c1	none (no result: Tau fluor cs, Tau ThT inhib, Tau FP inhib)
CCCCC1=CC2=C(c3ccco3)C(=O)C(C)(OC(=O)c3ccc(OC)cc3)C(=O)C2=CN1Cc1ccco1 (configuration not stated)	Tau ThT inhib 8.9µM!
COc1cccc2cc(-c3nc4sc5c(c4c(=O)[nH]3)CCC(C(C)(C)C)C5)c(=O)oc12 (configuration not stated)	none (no result: FBPA coupling cs)
CCCC(=O)N1CCN(c2ccc(NC(=O)c3sc4ccccc4c3Cl)cc2)CC1	Tau ThT inhib 2.2µM, Tau FP inhib inconclusive
Cc1[nH]n(-c2ccccc2)c(=O)c1/C=N/N1CCOCC1	none
COc1ccc(C(=O)c2sc3nc(-c4ccc(F)cc4)ccc3c2N)cc1	Tau fluor cs inconclusive, Tau ThT inhib inconclusive (no result: FBPA coupling cs)

Screening data as filed in PubChem.
